According to the supplement of paper PMC11732987, “Enantioselective OTUD7B fragment discovery through chemoproteomics screening and high-throughput optimisation” (Communications Chemistry, 2025):

Key:
Test in all cases: log2 ratio of Biotin-Ahx-Ub-VS probe labelling (fragment/DMSO); higher = less target engagement (more negative = stronger competition), active = hit call of the paper (q ≤ 0.05, log2 ratio ≤ -1)
Conditions in all cases: compound concentration: 200 uM; treatment time: 3 h
USP19 = target: T1, USP19 (UniProt O94966)
T1 sequence (whole entry): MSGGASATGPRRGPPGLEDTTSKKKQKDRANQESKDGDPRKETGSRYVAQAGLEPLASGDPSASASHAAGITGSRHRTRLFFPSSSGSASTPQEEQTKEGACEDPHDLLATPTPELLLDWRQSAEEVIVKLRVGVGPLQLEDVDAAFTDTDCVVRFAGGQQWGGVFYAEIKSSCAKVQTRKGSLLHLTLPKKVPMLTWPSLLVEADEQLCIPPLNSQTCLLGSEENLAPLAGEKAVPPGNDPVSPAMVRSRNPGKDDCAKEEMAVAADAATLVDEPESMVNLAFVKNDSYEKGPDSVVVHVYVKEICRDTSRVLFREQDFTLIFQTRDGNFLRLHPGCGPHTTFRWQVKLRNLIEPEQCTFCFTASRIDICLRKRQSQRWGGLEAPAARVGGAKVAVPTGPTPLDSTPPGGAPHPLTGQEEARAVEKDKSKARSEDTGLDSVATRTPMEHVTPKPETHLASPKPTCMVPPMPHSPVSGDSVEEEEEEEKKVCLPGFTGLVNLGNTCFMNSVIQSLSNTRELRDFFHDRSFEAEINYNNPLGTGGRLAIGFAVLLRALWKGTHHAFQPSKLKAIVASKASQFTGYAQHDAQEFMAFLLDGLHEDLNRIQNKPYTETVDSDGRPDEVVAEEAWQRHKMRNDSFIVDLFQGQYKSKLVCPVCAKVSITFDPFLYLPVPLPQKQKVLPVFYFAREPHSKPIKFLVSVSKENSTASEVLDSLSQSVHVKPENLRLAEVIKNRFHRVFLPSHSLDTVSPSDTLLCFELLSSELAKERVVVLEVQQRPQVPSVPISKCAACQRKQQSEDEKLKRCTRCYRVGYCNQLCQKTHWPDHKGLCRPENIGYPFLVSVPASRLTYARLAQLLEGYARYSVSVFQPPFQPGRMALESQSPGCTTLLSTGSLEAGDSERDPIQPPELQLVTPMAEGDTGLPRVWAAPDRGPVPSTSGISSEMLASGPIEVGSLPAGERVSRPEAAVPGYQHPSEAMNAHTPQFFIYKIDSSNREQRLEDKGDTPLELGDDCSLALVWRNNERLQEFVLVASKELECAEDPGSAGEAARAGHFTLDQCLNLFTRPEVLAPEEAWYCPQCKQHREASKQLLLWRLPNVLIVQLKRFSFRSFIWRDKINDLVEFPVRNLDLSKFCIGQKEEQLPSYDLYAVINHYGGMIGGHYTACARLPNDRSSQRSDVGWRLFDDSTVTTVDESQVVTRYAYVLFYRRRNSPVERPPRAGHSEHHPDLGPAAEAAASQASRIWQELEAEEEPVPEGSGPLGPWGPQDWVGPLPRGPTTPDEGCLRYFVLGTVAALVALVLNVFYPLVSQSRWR
Outline: (§1)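 Triplicate samples of HEK293T lysate, 495 µg each, received fragment at 200 µM or vehicle for 3 h, followed by Biotin-Ahx-Ub-VS (0.5 µM final) for 1 h. After NeutrAvidin enrichment of labelled DUBs and LysC/trypsin digestion, peptides were run by diaPASEF LC-MS/MS. The values are average log2 fragment/vehicle ratios from global-median-normalised Spectronaut label-free quantities, tested by unpaired t-test on proteins having ≥2 unique peptides.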

USP24 = USP24 (UniProt Q9UPU5)
Outline: as §1

USP25 = target: T2, USP25 (UniProt Q9UHP3)
T2 sequence (whole entry): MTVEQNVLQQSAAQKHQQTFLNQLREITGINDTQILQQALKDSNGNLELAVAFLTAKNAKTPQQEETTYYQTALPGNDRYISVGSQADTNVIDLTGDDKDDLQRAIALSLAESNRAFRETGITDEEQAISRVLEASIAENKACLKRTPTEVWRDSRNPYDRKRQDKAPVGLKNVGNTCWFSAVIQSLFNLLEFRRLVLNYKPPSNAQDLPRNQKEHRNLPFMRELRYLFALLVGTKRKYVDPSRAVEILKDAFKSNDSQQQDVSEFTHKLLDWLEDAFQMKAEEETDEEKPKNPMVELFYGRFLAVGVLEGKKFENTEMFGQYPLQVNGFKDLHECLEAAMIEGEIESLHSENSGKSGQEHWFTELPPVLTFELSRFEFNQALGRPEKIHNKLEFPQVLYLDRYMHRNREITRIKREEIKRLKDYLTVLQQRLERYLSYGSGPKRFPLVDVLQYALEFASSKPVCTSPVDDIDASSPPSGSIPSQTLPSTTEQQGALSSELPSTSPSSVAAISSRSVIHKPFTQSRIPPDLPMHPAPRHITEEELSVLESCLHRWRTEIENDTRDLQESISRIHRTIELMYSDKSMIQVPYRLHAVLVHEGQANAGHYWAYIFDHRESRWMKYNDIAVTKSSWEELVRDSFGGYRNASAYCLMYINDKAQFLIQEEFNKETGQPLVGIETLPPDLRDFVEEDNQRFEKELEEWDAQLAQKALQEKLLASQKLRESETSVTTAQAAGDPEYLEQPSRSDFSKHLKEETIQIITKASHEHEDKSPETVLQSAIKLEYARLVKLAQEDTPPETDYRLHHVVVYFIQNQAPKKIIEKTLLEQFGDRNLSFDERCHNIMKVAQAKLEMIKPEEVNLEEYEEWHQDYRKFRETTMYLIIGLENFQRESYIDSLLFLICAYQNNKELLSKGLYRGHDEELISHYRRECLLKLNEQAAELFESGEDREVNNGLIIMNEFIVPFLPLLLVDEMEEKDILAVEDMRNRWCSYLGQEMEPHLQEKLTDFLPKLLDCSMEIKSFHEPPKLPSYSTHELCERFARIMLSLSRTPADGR
Outline: as §1

USP28 = target: T3, USP28 (UniProt Q96RU2)
T3 sequence (whole entry): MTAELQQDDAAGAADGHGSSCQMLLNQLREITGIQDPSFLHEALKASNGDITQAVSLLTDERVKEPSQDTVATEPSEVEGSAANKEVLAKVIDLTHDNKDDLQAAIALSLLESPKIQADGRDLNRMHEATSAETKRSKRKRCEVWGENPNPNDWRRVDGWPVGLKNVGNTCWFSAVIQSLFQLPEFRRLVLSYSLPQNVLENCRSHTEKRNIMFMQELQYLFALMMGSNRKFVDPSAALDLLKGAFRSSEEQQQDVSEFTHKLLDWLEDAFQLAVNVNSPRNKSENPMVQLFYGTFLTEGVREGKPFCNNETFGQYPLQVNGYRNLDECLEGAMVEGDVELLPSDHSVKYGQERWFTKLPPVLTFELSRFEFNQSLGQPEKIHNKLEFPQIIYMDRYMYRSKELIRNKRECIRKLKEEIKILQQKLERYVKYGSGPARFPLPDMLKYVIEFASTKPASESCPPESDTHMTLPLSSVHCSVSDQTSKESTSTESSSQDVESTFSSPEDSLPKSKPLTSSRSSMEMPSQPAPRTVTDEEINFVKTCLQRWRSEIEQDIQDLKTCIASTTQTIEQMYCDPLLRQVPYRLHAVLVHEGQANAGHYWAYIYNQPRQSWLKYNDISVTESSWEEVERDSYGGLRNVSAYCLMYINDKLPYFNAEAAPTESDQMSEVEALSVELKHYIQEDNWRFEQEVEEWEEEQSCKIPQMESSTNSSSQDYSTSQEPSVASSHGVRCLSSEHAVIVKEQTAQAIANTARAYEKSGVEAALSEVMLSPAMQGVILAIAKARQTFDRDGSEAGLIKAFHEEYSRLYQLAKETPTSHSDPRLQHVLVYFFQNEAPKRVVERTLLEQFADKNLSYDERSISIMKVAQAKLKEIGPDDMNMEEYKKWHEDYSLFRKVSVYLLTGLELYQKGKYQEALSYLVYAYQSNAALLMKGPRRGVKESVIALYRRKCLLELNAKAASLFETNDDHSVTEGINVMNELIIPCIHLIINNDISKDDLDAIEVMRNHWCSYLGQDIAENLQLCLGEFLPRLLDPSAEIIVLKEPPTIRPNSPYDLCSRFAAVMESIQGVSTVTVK
Outline: as §1

Measured: log2 ratio of Biotin-Ahx-Ub-VS probe labelling

Sequence of USP24 (Q9UPU5 whole entry): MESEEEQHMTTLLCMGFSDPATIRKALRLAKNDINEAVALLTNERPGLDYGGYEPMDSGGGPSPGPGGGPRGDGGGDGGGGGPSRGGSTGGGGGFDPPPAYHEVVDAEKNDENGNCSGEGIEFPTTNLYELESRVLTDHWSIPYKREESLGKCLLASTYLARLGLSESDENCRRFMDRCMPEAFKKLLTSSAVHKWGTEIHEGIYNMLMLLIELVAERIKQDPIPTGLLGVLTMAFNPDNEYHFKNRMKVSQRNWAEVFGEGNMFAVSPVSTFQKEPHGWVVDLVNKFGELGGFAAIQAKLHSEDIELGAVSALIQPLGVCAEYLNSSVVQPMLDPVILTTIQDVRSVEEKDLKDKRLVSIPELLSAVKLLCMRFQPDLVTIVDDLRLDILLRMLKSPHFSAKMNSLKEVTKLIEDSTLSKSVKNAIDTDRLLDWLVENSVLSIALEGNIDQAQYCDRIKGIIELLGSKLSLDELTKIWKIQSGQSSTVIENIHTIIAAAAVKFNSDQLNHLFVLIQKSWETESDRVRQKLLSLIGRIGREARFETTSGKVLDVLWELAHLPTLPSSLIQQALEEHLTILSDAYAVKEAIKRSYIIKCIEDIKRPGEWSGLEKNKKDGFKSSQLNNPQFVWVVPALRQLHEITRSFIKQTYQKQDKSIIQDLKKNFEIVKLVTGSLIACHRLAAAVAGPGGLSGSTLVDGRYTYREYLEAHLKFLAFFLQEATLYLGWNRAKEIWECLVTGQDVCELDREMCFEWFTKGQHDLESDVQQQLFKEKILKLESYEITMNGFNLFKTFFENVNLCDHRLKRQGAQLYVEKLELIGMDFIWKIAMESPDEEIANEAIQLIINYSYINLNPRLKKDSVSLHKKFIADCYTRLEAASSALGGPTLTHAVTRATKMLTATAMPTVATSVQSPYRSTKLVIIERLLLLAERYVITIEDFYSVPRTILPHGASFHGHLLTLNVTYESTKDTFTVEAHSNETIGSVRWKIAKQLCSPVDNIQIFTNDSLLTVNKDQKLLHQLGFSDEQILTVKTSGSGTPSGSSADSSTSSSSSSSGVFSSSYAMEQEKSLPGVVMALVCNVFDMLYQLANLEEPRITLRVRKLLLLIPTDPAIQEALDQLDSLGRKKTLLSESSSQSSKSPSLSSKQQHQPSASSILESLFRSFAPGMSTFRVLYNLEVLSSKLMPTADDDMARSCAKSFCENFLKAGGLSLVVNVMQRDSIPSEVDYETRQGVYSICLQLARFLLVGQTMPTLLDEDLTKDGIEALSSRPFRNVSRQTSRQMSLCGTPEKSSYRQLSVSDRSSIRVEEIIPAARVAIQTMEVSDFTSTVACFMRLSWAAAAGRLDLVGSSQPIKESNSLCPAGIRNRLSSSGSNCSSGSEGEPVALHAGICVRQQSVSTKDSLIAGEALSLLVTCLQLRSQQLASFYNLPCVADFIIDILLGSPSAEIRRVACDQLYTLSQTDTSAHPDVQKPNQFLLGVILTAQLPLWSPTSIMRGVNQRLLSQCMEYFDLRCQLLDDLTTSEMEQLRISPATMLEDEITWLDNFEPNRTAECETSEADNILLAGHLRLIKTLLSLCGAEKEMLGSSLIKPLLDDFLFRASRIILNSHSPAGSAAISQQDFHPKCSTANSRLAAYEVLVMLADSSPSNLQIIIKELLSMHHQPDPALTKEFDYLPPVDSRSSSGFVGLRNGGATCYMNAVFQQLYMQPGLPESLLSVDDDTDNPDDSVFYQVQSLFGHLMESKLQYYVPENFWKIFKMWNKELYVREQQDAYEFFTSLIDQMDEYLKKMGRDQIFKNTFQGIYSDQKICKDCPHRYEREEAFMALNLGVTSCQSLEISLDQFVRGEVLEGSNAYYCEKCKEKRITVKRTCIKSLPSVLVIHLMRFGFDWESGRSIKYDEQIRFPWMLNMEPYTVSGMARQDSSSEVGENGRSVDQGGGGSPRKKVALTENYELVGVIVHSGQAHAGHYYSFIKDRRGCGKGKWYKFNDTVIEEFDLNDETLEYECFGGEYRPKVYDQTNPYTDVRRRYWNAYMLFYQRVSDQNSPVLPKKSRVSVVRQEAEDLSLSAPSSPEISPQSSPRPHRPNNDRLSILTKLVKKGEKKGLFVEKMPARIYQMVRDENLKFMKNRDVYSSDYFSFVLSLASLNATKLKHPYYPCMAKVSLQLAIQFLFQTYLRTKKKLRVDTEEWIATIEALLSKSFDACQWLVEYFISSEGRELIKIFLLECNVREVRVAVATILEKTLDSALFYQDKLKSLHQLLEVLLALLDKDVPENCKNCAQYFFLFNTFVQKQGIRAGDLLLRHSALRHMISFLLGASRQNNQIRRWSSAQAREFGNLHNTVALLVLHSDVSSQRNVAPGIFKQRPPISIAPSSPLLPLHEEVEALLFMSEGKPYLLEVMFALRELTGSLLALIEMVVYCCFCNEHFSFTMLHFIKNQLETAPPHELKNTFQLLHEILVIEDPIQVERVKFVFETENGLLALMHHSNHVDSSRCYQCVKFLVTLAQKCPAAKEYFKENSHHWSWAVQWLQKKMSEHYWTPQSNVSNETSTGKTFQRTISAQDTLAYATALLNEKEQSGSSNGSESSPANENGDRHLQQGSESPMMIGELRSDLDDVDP

Cc1ccc(N2CCC(NC(=O)CCl)C2=O)cc1 (centres undefined)
inactive: USP19 0.0818 | USP24 0.141 | USP25 0.0471 | USP28 -0.0346
